Hits are enriched below; roughly 10% of the tested compounds scored in any of these assays.
HP1b binding inh – blocks HP1-beta chromodomain binding to methylated histone tails | P83916 | AlphaScreen HP1-beta / biotin-H3K9me3 peptide binding | Potency, µM (doses to about 114 µM), inactives show top-dose activity change, negative = inhibition, actives largely listed as inhibitors | 390,000 tested, 0.56% active; further: potency means the concentration at half of the fitted maximal effect; nearly all actives have a fitted effect of over 70% in size
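AlphaScreen: HP1-beta (50 nM) preformed 30 min with biotin-H3(1-18)K9me3 peptide (50 nM) in PBS pH 7.4, 0.01% Tween-20. Compound added for 30 min at RT, then streptavidin donor/nickel chelate acceptor beads (10 ug/mL) for 30 min.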
Six1-Eya2 inh – Six1/Eya2 interaction inhibition; AlphaScreen GST-Six1/His-Eya2 binding, biochemical; active compounds read low; Q15475+O00167; activity change, % (no concentration beside the values); 360,000 tested, 0.56% active; in the data active means activity change below about -65%; inconclusive means mostly about -30% to -63%; further: on the % scale 0 is the no-effect control and ±100 the full control effect
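AlphaScreen luminescence read after one hour at 37 °C in darkness. Pin-transferred compounds met GST-Six1 and His-Eya2 protein (5X stock 250 nM/500 nM) plus glutathione donor and Ni-chelate acceptor beads (5X, 50 ug/mL).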
CtBP-E1A inh – CtBP/E1A binding inhibition; 340,000 tested, 0.49% active; AlphaScreen GST-E1A/His-CtBP binding, 1536-well; active compounds read low; activity change, % (test concentration not listed); in the data active means activity change below about -65%; inconclusive means mostly about -30% to -63%; further: on the % scale 0 is the no-effect control and ±100 the full control effect
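In 5 uL wells, 23 nL compound meets equimolar GST-E1A and His-CtBP (5X stock 125 nM each) for 2 h, 37 °C. Beads (5X, 50 ug/mL) then 1 h, 37 °C, dark.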
G9a block – G9a (human) methyltransferase inhibition. Q96KQ7. G9a H3K9 monomethylation, AlphaScreen, 2 h. Potency, µM (doses to about 102 µM), without a hit: at the highest dose activity, negative = inhibition, actives largely listed as inhibitors. 350,000 tested, 8.8% active; further: potency means the concentration at half of the fitted maximal effect; on the % scale 0 is the no-effect control and ±100 the full control effect; nearly all actives have a fitted effect of over 75% in size
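Readings reflect AlphaScreen signal from monomethyl-H3K9 antibody detection. HMT at 20 nM; substrate b-H3K9 500 nM; cofactor SAM 20 uM; 2 h RT reaction; compounds tested as titrations in qHTS with 15 min preincubation.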
BAZ2B inh – blocks human BAZ2B | Potency, µM (series often up to 114 µM), for the others: at the top dose activity change, negative = inhibition, hits mostly inhibitors | Q9UIF8 | AlphaScreen BAZ2B-H3K14Ac peptide displacement | 360,000 tested, 4.4% active; further: potency means the concentration at half of the fitted maximal effect; on the % scale 0 is the no-effect control and ±100 the full control effect; nearly all actives have a fitted effect of over 60% in size
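BAZ2B (50 nM) with biotin-H3(5-23)K14Ac peptide (50 nM) in PBS pH 7.4, 0.01% Tween-20, preformed 30 min, then compound 30 min at room temperature; top concentration 110uM. AlphaScreen streptavidin donor/nickel chelate acceptor beads (10 ug/mL final), 20 min dark, signal read.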
JMJD2A Tudor inh – blocks the human JMJD2A Tudor domain | Potency, µM (series often up to 114 µM), for the others: top-dose activity change, negative = inhibition, usual class: inhibitors | AlphaScreen JMJD2A-Tudor / H3K4me3 peptide binding | 390,000 tested, 4.4% active; further: potency means the concentration at half of the fitted maximal effect; on the % scale 0 is the no-effect control and ±100 the full control effect; nearly all actives have a fitted effect of over 50% in size
Target sequence (O75164 whole entry, looked up, the tested form may be a part): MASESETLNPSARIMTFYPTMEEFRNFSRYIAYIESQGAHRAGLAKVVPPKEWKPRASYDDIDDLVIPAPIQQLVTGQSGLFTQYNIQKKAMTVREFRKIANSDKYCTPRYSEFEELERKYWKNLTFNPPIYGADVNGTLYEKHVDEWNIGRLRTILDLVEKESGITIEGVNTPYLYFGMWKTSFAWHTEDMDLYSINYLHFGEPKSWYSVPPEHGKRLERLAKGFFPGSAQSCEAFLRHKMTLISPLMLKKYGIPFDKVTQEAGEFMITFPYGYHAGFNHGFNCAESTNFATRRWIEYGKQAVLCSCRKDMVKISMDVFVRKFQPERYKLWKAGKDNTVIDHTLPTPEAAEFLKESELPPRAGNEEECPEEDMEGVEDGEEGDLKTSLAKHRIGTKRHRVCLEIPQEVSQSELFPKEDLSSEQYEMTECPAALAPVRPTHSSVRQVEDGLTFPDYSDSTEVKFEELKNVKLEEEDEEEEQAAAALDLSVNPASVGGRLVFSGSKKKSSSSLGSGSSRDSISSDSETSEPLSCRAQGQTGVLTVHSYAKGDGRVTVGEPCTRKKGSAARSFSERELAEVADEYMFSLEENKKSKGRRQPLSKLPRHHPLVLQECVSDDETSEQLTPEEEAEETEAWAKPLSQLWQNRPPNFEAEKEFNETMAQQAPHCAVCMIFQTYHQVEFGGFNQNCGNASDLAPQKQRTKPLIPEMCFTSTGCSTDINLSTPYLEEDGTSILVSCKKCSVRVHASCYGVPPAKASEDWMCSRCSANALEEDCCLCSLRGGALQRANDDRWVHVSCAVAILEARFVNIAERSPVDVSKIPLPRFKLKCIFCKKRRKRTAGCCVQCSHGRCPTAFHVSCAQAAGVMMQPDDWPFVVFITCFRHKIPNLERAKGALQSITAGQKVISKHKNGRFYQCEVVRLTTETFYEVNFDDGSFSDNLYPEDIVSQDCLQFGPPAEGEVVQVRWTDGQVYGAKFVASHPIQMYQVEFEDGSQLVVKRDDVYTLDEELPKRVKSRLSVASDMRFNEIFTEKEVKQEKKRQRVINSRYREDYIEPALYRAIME
* = called active by the depositor; u = inconclusive; x = no result shown; ! = a repeat was not active; [ ] = dose if it differs, or a comment. Unless noted, the call rests on the fitted dose curve; in most records, active means well fitted inhibition curve with a large enough effect; inconclusive means small, poorly fitted or top-dose-only effect; inactive means no such curve, though single readings can be large or run the other way.

SMILES | HP1b binding inh | Six1-Eya2 inh | CtBP-E1A inh | G9a block | BAZ2B inh | JMJD2A Tudor inh
O=C(Nc1ccc2c(c1)OCO2)NC1(C(F)(F)F)Oc2ccccc2O1 | 19% | -10 | 0 | 6.3µM* | -22% | -34%
Cn1nnc(NC(=S)NC(=O)c2ccc3ccccc3c2)n1 | x | -3 | 6 | x | x | x
CCOc1ccccc1C(=S)NC1CCCCC1 | 25% | 11 | 4 | 35µM* | 8% | -1%
Cc1cccc(CNC(=O)C(=O)Nc2ccccc2C)c1 | 29% | x | x | 8%[59 µM] | -19% | -9%
Cc1ccc(C(=O)Nc2nc3ccccc3[nH]2)cc1 | 7% | -3 | -6 | -10% | 3% | -16%
O=C(Nc1nc(-c2ccc3c(c2)OCCO3)cs1)C1CCCC1 | 20% | -1 | -11 | 45µM* | u | u
CCN1CCN(c2ccc(S(=O)(=O)N3CCCCC3)cc2NC(=O)COc2ccc(Cl)c(C)c2)CC1 | 11% | -7 | -7 | 7%[12.7 µM] | u | u
C=CCN(CC=C)CCCOc1ccc(C)cc1OC | u | 0 | -9 | 25µM* | 25µM* | 0.32µM*
CC(CNC(=O)c1ccc(CSc2nc3ccncc3n2Cc2cccc(F)c2)cc1)c1ccccc1 (configuration not stated) | 34% | x | x | -27%[59 µM] | -10% | -12%
Cc1cccc(Cn2ccn(Cc3ccc(Cl)cc3)c(=O)c2=O)c1 | 40% | x | x | 5%[59 µM] | u | 0%
O=[N+]([O-])c1ccc(O)c(C=Nc2ccc3c(c2)OCO3)c1 | 17% | -5 | 0 | x | -11% | -9%
O=C(CSc1nc(-c2ccc(F)cc2)cc(C(F)(F)F)n1)NCc1ccccc1 | 14% | x | x | -19%[59 µM] | 2%[57.1 µM] | -7%
CCCCNC(=S)N=Nc1c(O)n(Cc2ccccc2)c2ccccc12 | u | u | -25 | 32µM* | u | u
CCOC(=O)c1c(-c2ccc(OC)cc2)csc1NC(=O)C1CCCO1 (configuration not stated) | -11% | 4 | 0 | 13µM* | 4% | -6%
CCOc1ccc(NC(=S)NNC(=O)c2ccc(Br)cc2)cc1 | 0% | 6 | -8 | 35µM* | -38% | u
O=c1cc(CSc2ccc(Cl)cc2)nc(-c2ccccn2)[nH]1 | 16% | -93* | x | 37% | 28µM* | 79µM*
COc1ccc(-c2n[nH]c(=S)n2-c2ccc(C)cc2)cc1OC | 27% | 3 | 4 | 4µM* | -14% | 6.3µM*
COc1cc(Cl)c(C)cc1Nc1c2c(nc3ccccc13)CCC2 | 13% | x | x | -30%[59 µM] | -17% | -27%
Cc1ccc(-c2nc(C)c(CCNC(=O)C(=O)Nc3cc(C)ccc3C)s2)cc1 | 13%[57 µM] | x | x | 5%[59 µM] | 2% | -17%
COCCCNC(=O)c1ccc(-n2c(-c3ccccc3)cc3c2CCC(C)C3)cc1 (configuration not stated) | 14% | x | x | 1%[59 µM] | 5% | -14%
Cc1ccc(CNC(=O)c2c(-c3cccc(Br)c3)noc2C)o1 | 35%[57 µM] | x | x | -19%[59 µM] | 3% | -10%
C/C(=N\NS(=O)(=O)c1ccc([N+](=O)[O-])cc1)c1ccc(NC(=O)c2ccco2)cc1 | 12% | -1 | -4 | 35µM* | -10% | -11%
CCCCc1nnc(NC(=O)CN2C(=O)c3ccccc3C2=O)s1 | 19% | 3 | 8 | -34% | -37% | -1%
CCc1ccc(-n2nc3cc(C)c(NC(=O)c4ccccc4C)cc3n2)cc1 | 8% | x | x | 7.9µM* | u | 89µM*
O=C(/C=C/N1CCOCC1)c1cc2ccccc2o1 | 28% | -7 | 0 | 10µM* | 2% | -18%
SMILES | HP1b binding inh | Six1-Eya2 inh | CtBP-E1A inh | G9a block | BAZ2B inh | JMJD2A Tudor inh
O=C(O)[C@H](Cc1ccccc1)NC(=O)N1CCC(Cc2ccccc2)CC1 | 1%[57 µM] | 4 | x | 14µM* | -15% | -3%
Cc1ccc(S(=O)(=O)Nc2cc(NC(=O)CN3CCOCC3)ccc2Cl)cc1 | 17% | 4 | -7 | u | 79µM* | -19%
O=C(COc1ccc(Br)cc1Br)Nc1ccc(S(=O)(=O)Nc2ncccn2)cc1 | 10% | x | x | -30%[59 µM] | 1% | -12%
CCOC(=O)c1cc(-c2ccccc2)nn1Cc1ccccc1 | 269% | x | x | 203%[59 µM] | x | 209%
C(/Oc1ccccc1)=C1\Nn2c(nnc2-c2cc(-c3ccccc3)n[nH]2)S1 | 24%[57 µM] | x | x | x | x | -11%[57.1 µM]
COc1ccc(CCNCc2ccc(OCc3ccccc3)cc2)cc1 | 12% | 9 | 1 | 10% | 2% | -6%
Cc1ccc2c(c1)c(=O)c(C(=O)c1ccncc1)cn2CC(=O)Nc1c(C)cccc1C | 18%[57 µM] | x | x | -19%[59 µM] | -10% | -15%
O=C(CSCc1ccccc1)Nc1cccc(F)c1 | 22% | -1 | 4 | 9%[59 µM] | 4% | 45µM*
CC1CCN(CCCNC(=O)CN2C(=O)CSc3ccc(S(=O)(=O)N4CCC(C)CC4)cc32)CC1 | u | 0 | x | 4%[59 µM] | -7% | 56µM*!
C[C@@H]1O[C@@H](Oc2c(-c3cc(O)c(O)c(O)c3)oc3cc(O)cc(O)c3c2=O)[C@H](O)[C@H](O)[C@H]1O | u | -21 | -5 | 45µM* | 50µM* | 32µM*
CCCCn1c(C)cc2c(c1=O)C1O[C@](c3ccc(OC)cc3)(Cc3cc(OC)c(OC)cc31)O2 | x | x | x | -4%[2.33 µM] | -34%[22.9 µM] | x
COc1ccc(NC(=O)c2c(NCc3ccc(C)o3)sc3c2CCC(C)C3)cc1 (configuration not stated) | -19% | x | x | 8.9µM* | -34% | 45µM*
Cc1ccc2nc(-c3ccc(NC(=O)C(F)(F)F)cc3)sc2c1 | 33% | x | x | -37%[59 µM] | 4% | -2%
CCOC(=O)NC1(Nc2cccc(Cl)c2)Oc2ccccc2O1 | u | -3 | 4 | 2µM* | 3% | 40µM*
Cc1ccc(-c2csc(N3CCN(c4cc5c(cc4Cl)nc(C)n5CCN4CCCCC4)CC3)n2)cc1 | -24% | -22 | -12 | 45µM* | -38%[57.1 µM] | 40µM*
CNc1ccc(Br)cc(C(=O)/C=C/c2ccc(OC)cc2OC)c1=O | u | -24 | -1 | 7.9µM* | 32µM* | 32µM*
Cc1ccc(-n2nc(C)c3c(C(=O)NCCc4ccccc4)cc(C)nc32)cc1 | 3% | x | x | -3%[59 µM] | 13%[57.1 µM] | -14%
COc1ccc(/C=C/C(=O)Nc2nc3n(n2)C(c2ccc(F)cc2)C=C(c2ccccc2)N3)cc1 (configuration not stated) | 14% | x | x | -32%[59 µM] | -39% | -17%
Cc1ccc2c(=O)c(C(=O)c3ccc(F)cc3)cn(CC(=O)NCCc3ccccc3)c2n1 | 59% | x | x | 17%[59 µM] | 52%[57.1 µM] | -19%
CCOc1ccc(S(=O)(=O)N(CC(=O)N/N=C/c2ccc(-c3ccc([N+](=O)[O-])cc3)o2)c2ccccc2)cc1 | -21% | -19 | -6 | 1.6µM* | 22µM* | 28µM*
CCC(=O)Oc1c(Sc2ccc(C)cc2)c(C)nn1-c1ccccc1 | 49% | x | x | 10µM* | 10% | -13%

From PubChem BioAssay
